Data taken from PubChem BioAssay AID2315 (National Center for Advancing Translational Sciences (NCATS), 2010).
The campaign covered roughly 290,000 compounds. About 27,000 (9.3%) were called active. Rule as the data show it: active = inhibition mostly above about 28% (no sharp cut-off); inactive = mostly below about 43%. Only a selection was taken, and actives are over-represented in it overall. Where a SMILES comes first, the peptide text is derived from it. [ ]: non-standard residue; d: D form. The star is where a group is joined. ξ: configuration not given here. Cbz = O=C(OCc1ccccc1)*; ξL = CC(C)CC(N)C(=O)O; ξP = O=C(O)C1CCCN1

Experiment: A qHTS for Small Molecule Inhibitors of Shiga Toxin; also: 0% is about no effect
Details: Vero cells, Shiga toxin protein synthesis inhibition reporter; at 38.7 µM, hits give high values

SMILES	inhibition
CN(Cc1ccccc1)C(=O)C(=O)c1cn(CC(=O)N2CCCC2)c2ccccc12	5.26% (inactive)
COc1ccc(-c2cn[nH]c2-c2ccc(OC)cc2)cc1	-4.19% (inactive)
COc1ccc2nc(Nc3nc4cc5c(cc4s3)OCCO5)sc2c1	46.4% (active)
Cc1ccc(-n2c(C)cc(C(=O)CN3C(=O)C(=O)N(C4CCCC4)C3=O)c2C)cc1	-11% (inactive)
COC(=O)c1ccc(CN2CCCC(C(=O)Nc3cccc(-n4cnnn4)c3)C2)cc1 (stereo unspecified)	-11.4% (inactive)
c1ccc(Cc2ccc(OCCn3ccnc3)cc2)cc1	1.57% (inactive)
Cc1n[nH]c(=O)n1-c1ccc(Oc2ccccc2)cc1	32% (active)
CCOc1cccc(-c2nnc(SCC(=O)NC3CC3)n2C)c1	27% (inactive)
COCCN1CCn2c(nc3cc(NS(C)(=O)=O)ccc32)C1	-2.98% (inactive)
O=C(Nc1ccc(N2CCOCC2)nc1)c1c(F)cccc1F	55.5% (active)
COc1cccc(CNS(=O)(=O)c2ccc3c(c2)N(C(C)=O)CCS3)c1	-13.7% (inactive)
COc1ccc(C2=NOC(COC(=O)c3ccc4ccccc4n3)C2)cc1 (stereo unspecified)	22.8% (inactive)
CCOc1ccc(NC(=O)Nc2cc(C)on2)cc1	91.1% (active)
O=C(Nc1ccc2c(c1)CCC2)c1cccc(S(=O)(=O)Nc2ccccc2Cl)c1	8.91% (inactive)
O=C(NCc1ccncc1)C(=O)NCC1OCCN1S(=O)(=O)c1ccc(Br)cc1 (stereo unspecified)	-17% (inactive)
CCOc1ccc(C(=O)Nc2c3c(nn2-c2ccccc2)CS(=O)(=O)C3)cc1	-5.21% (inactive)
CCOC(=O)c1c(-c2ccccc2)oc2cc(Br)c(O)c(C=O)c12	3% (inactive)
CCOc1ccc(S(=O)(=O)N2CCC(c3ccccc3)CC2)cc1C(=O)O	-1.98% (inactive)
NC(=O)Cc1ccc2c(c1)[nH]c1ccccc12	11.9% (inactive)
O=C(CCc1nnc(Cc2ccc3c(c2)OCO3)o1)NCCc1ccccc1Cl	-5.99% (inactive)
CSc1ccccc1OCc1cc(C(=O)N(C)CCc2c(C)n[nH]c2C)no1	-3.19% (inactive)
O=C(NCCCN1CCCCCC1)c1ccc(N2CCCC2=O)cc1	0.987% (inactive)
Cc1ccc(-c2cn3cc([N+](=O)[O-])ccc3n2)cc1	190% (active)
OCCCNc1nccc(-c2cc(Nc3cccc(Cl)c3)ncn2)n1	51.3% (active)

SMILES	inhibition
O=c1oc2ccccc2cc1-c1cn(-c2ccccc2)c(=S)[nH]1	24.5% (inactive)
CCCC(=O)Nc1ccc2c(c1)nc(CCNC(=O)c1ccco1)n2C	-1.85% (inactive)
O=C(Nc1cccc(NC(=O)c2cccc(F)c2)c1)c1ccccc1	21.2% (inactive)
COc1cccc2cc(C(=O)NCc3ccc(C)cc3)c(=N)oc12	15.9% (inactive)
Cc1cccnc1NC(=O)Cn1c(=O)oc2ccccc21	30.2% (inactive)
O=C(Nc1nnc(-c2ccc(Cl)cc2)o1)c1ccccc1Br	16.2% (inactive)
CCc1nnc(NC(=O)/C=C/c2ccc(C)o2)s1	26.8% (inactive)
CC(C)CC(NC(=O)C1CCCN1C(=O)[C@@H](C)NC(=O)OCc1ccccc1)C(=O)NCC(N)=O (stereo partly specified) (Cbz-[dA][ξP][ξL]G-NH2)	-3.42% (inactive)
Cc1ccc(NC(=O)c2ccc(CSc3ncnc4nc[nH]c34)cc2)c(C)c1	39% (inactive)
Cc1cc(/C=C2\SC(=O)N(C)C2=O)c(C)n1-c1cccc(C(=O)O)c1	3.52% (inactive)
CCn1c(SCC(=O)N(C)C2CCS(=O)(=O)C2)nnc1-c1cccs1 (stereo unspecified)	-0.571% (inactive)
O=S(=O)(Cc1cc(Cl)nc(-c2cccnc2)n1)c1ccccc1	40.3% (inactive)
COc1ccc(C)cc1NC(=O)c1ccc(-c2ccc(C(C)=O)cc2)o1	-2.76% (inactive)
O=C(c1cc(COc2ccc(F)cc2F)on1)N1CCOCC1	81.3% (active)
O=C(CSc1nc2nccnc2c(=O)n1Cc1cccs1)Nc1ccccc1F	18.1% (inactive)
CC(C)(C)c1cc(C(=O)NCc2cccnc2)ccn1	-3.32% (inactive)
Cc1cc(NC(=O)Nc2ccccc2[N+](=O)[O-])no1	28.7% (inactive)
CCc1ccc(OCC(O)CN2CCN(CCO)CC2)cc1 (stereo unspecified)	-8.28% (inactive)
CN(C(=O)CN1C(=O)S/C(=C\c2ccccc2F)C1=O)C1CCS(=O)(=O)C1 (stereo unspecified)	-0.834% (inactive)
NS(=O)(=O)c1cccnc1Nc1cccc(Cl)c1	15.1% (inactive)
COc1cccc(NC(=O)Nc2nnc(N3CCCCC3C)s2)c1 (stereo unspecified)	53.2% (active)
O=S(=O)(c1ccc(Cl)s1)N1CCC2(CC1)OCCO2	6.74% (inactive)
Cc1ccc(NC(=O)/C(=C\c2ccccc2)NC(=O)c2ccco2)cc1	15.6% (inactive)
CC(C)Cn1c(=O)c2ccccc2n2c(CCC(=O)NCc3ccccn3)nnc12	17.2% (inactive)

SMILES	inhibition
O=C(CN(C(=O)CCC(=O)Nc1nccs1)c1ccc(F)cc1)NCc1ccc2c(c1)OCO2	-6.5% (inactive)
CCn1c(SCC(=O)Nc2ccc3c(c2)OCCO3)nnc1C(C)C	23.4% (inactive)
COc1ccc(Cn2c(=S)[nH]c3cc(C(=O)N4CCCCC4)ccc3c2=O)cc1	-3.58% (inactive)
Cc1ccc(S(=O)(=O)c2c[nH]c3ccc(C)cc3c2=O)cc1	-5.73% (inactive)
Cc1cccc(CSc2nnc(Cn3c(=O)sc4ccccc43)n2C)c1	-3.45% (inactive)
COC(=O)c1ccc(/C=N/N2C(C)CCCC2C)cc1 (stereo unspecified)	66.3% (active)
O=C(Nc1ccccc1)c1ccc2nsnc2c1	64.7% (active)
O=C(CSc1ncn[nH]1)Nc1nc(-c2cccc([N+](=O)[O-])c2)cs1	8.25% (inactive)
CCCCc1ccc(NC(=S)NCCCN2CCOCC2)cc1	-8.23% (inactive)
CSc1nnc(-c2ccc(C(F)(F)F)cn2)o1	47.1% (active)
CC(=O)c1ccccc1OCc1ccc(C(=O)c2ccccc2)cc1	10.9% (inactive)
COC(=O)c1c(C)[nH]c(C(=O)/C=C/c2ccc(Cl)cc2)c1C	54.7% (active)
COc1ccc(S(=O)(=O)N2CCC(C(=O)NCCC(=O)NCc3cccc(OC)c3)CC2)cc1	-13% (inactive)
O=C1c2ccccc2S(=O)(=O)N1Cc1c(F)cccc1Cl	-12.9% (inactive)
Cc1ccc(Cn2nnc3c(=O)[nH]c(C4CCN(S(=O)(=O)/C=C/c5ccccc5)CC4)nc32)cc1	-13.7% (inactive)
c1ccc2[nH]c(-c3nc4ccccc4[nH]3)nc2c1	107% (active)
Cc1noc(C)c1/C=N/Nc1ccc2ccccc2n1	64.2% (active)
C=CCNC(=O)/C=C/c1ccc(C(C)C)cc1	96.1% (active)
CCCCOC(=O)Nc1nccs1	7.37% (active)
C=C1CCN(C(CC(C)C)C(=O)N2CCOCC2)S(=O)(=O)c2ccccc21 (stereo unspecified)	-4.26% (inactive)
CC(=O)c1cc(CN2CCC(C(=O)Nc3cccc(-c4cscn4)c3)CC2)cs1	12.4% (inactive)
O=C(O)CCCn1c(=O)c2cccn2c2ccc(F)cc21	-8.92% (inactive)
COc1cccc(C(=O)NC(=O)Nc2nc(C)cc(C(F)(F)F)n2)c1	4.77% (inactive)
O=C(CN1CCN(S(=O)(=O)c2cc(Cl)ccc2Cl)CC1)c1ccc(O)c(O)c1	-3.28% (inactive)

SMILES	inhibition
O=C(COc1ccc(Cl)cc1)Nc1ccc2oc(=O)ccc2c1	6.26% (inactive)
CC[C@H](C)[C@H](NC(=O)[C@H](CCCNC(=N)N)NC(=O)[C@H](CCCNC(=N)N)NC(=O)[C@H](CC(C)C)NC(=O)[C@H](Cc1ccccc1)NC(=O)CNC(=O)CNC(=O)[C@@H](N)Cc1ccc(O)cc1)C(=O)N[C@@H](CCCNC(=N)N)C(=O)N1CCC[C@H]1C(=O)N[C@@H](CCCCN)C(=O)N[C@@H](CC(C)C)C(=O)N[C@@H](CCCCN)C(=O)N[C@@H](Cc1c[nH]c2ccccc12)C(=O)N[C@@H](CC(=O)O)C(=O)N[C@@H](CC(N)=O)C(=O)N[C@@H](CCC(N)=O)C(=O)O	-7.4% (inactive)
O=C(CCc1nnc2ccc(NCc3ccccc3Cl)nn12)NCC1CCN(C2CCCC2)C1 (stereo unspecified)	8.94% (inactive)
COc1cc(S(=O)(=O)Nc2ncn[nH]2)ccc1Cl	-3.71% (inactive)
N#Cc1c(NC(=O)C2CCCO2)sc2c1CCCCC2 (stereo unspecified)	82.7% (active)
COc1ccc(CNC(=O)c2nnn(CC(=O)Nc3cc(C)cc(C)c3)c2N)cc1	-9.11% (inactive)
O=C(Nc1nc2ccccc2s1)c1ccc2c(c1)OCO2	39.2% (active)
O=C(Cn1cnc2c(cnn2-c2ccccc2)c1=O)NCc1ccccc1	31.9% (inactive)
COc1ccc2c(c1)CCc1c(C(=O)N3CCCC3)noc1-2	55.2% (active)
O=C(Nc1ccccc1N1CCN(C(=O)c2ccccc2)CC1)c1ccc2c(c1)OCO2	-7.26% (inactive)
Cc1cccc(-n2c(C)cc(/C=N/NC(N)=S)c2C)c1	-4.48% (inactive)
COc1ccc(C2c3[nH]c4ccccc4c3C[C@H]3C(=O)N(CC(C)C)CC(=O)N23)c(OC)c1 (stereo partly specified)	-6.17% (inactive)
CCOc1ccc(N(CC)S(=O)(=O)c2cccc3nsnc23)cc1	-2.2% (inactive)
Cc1cc(C(F)(F)F)nc(SCC(=O)Nc2nccs2)n1	-9.67% (inactive)
Cc1c(OC(C)C(=O)N[C@@H](Cc2ccccc2)C(=O)O)ccc2c3c(c(=O)oc12)CCCC3 (stereo partly specified)	-5.08% (inactive)
O=C(NCc1cn2ccsc2n1)Nc1ccc(Cl)cc1	-6.11% (inactive)
Cn1ncc(Br)c1C(=O)NC1CCCC1	-7.94% (inactive)
CC(NC(=O)COc1cccnc1[N+](=O)[O-])c1ccc(Cl)cc1Cl (stereo unspecified)	-9.36% (inactive)
COC(=O)c1ccc(NC(=O)c2cc3c(CO)cnc(C)c3oc2=Nc2cccc(C(N)=O)c2)cc1	-1.8% (inactive)
Cc1ccc(C)c(OCc2cc(C(=O)N3CCN(c4cnccn4)CC3)no2)c1	-3.53% (inactive)
CCOc1cc(C)ccc1OCc1nnc(SCC(=O)Nc2cccc(C(=O)O)c2)n1-c1ccccc1	9.89% (inactive)
COc1ccccc1C(=O)Nn1cnnc1	-6.2% (inactive)
C[C@H](NC(=O)C1CC(=O)N(c2ccc3c(c2)OCO3)C1)C(=O)NCc1ccco1 (stereo partly specified)	-4.62% (inactive)
Cc1cc(Cl)ccc1NC(=S)N1CCC(C(N)=O)(N2CCCCC2)CC1	-10.1% (inactive)
